Assay results as given in PubChem BioAssay (NCI).
About 79,000 compounds went through this panel and 15% of them were active in at least one assay; those are over-represented in the sample as a whole. A number with no mark means an inactive call. Activity calls are given as the source filed them. Cut-off read from the data, not from the text of the source: active = growth inhibition above about 70%; inactive = the rest.

Experiments:
[1] = NCI Yeast Anticancer Drug Screen. Data for the rad50 strain (AID 155);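 note: 0% = growth of vehicle-only cultures of the same strain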; settings: S. cerevisiae rad50 strain growth inhibition, hits give high values
Summary of the method: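 Relative growth inhibition (compound vs vehicle) was measured in yeast with a defined repair-gene alteration.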

[2] = NCI Yeast Anticancer Drug Screen. Data for the mec2-1 strain (AID 157); settings: S. cerevisiae mec2-1 strain, hits give high values
Summary of the method: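 Strain: mec2-1 (DNA repair/cell cycle alteration). Compound exposure, then growth measured; inhibition expressed relative to vehicle.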

[3] = NCI Yeast Anticancer Drug Screen. Data for the sgs1 mgt1 strain (AID 161);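 note: 0% = growth of cultures given vehicle only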; settings: S. cerevisiae sgs1 mgt1 strain, hits give high values
Summary of the method: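 Read-out: growth inhibition vs vehicle controls. Cells: mutant yeast strain deficient in DNA damage repair.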

[4] = NCI Yeast Anticancer Drug Screen. Data for the cln2 rad14 strain (AID 165);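 note: 0% = growth equal to vehicle treated cultures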; settings: S. cerevisiae cln2 rad14 strain, hits give high values
Summary of the method: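 Compounds are applied to the cln2 rad14 yeast strain, and growth is then compared with that of vehicle-treated cultures to give inhibition.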

[5] = NCI Yeast Anticancer Drug Screen. Data for the bub3 strain (AID 167); settings: S. cerevisiae bub3 mutant strain, hits give high values
Summary of the method: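 Screening used yeast with an engineered genetic alteration affecting cell cycle control. Compound-exposed cultures were compared with vehicle cultures, and reduced growth was taken as inhibition.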

[6] = NCI Yeast Anticancer Drug Screen. Data for the mlh1 rad18 strain (AID 175); settings: S. cerevisiae mlh1 rad18 strain growth inhibition, hits give high values
Summary of the method: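 Read-out is yeast growth inhibition, calculated against vehicle-only controls. The compound was applied to a strain engineered with DNA damage repair alterations.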

[7] = at 5.0 µM (retest, dose inferred, filed as 0.5)
[8] = at 50.0 µM (retest, dose inferred, filed as 5.0)

Row | SMILES | growth inhibition [1, 7] | growth inhibition [1, 8] | growth inhibition ([1]; at 50.0 µM) | growth inhibition [2, 7] | growth inhibition [2, 8] | growth inhibition ([2]; at 50.0 µM) | growth inhibition [3, 7] | growth inhibition [3, 8] | growth inhibition ([3]; at 50.0 µM) | growth inhibition [4, 7] | growth inhibition [4, 8] | growth inhibition ([4]; at 50.0 µM) | growth inhibition [5, 7] | growth inhibition [5, 8] | growth inhibition ([5]; at 50.0 µM) | growth inhibition [6, 7] | growth inhibition [6, 8] | growth inhibition ([6]; at 50.0 µM)
1 | O=C(Nc1c(Cl)cccc1Cl)Oc1c(Br)cc(Br)cc1Br | 77% (active) | 96% (active) | 90.3% (active) | 66% | 94% (active) | 93% (active) | 27% | 98% (active) | 93.2% (active) | 25% | 100% (active) | 92.2% (active) | 58% | 93% (active) | 91% (active) | 64% | 98% (active) | 90.1% (active)
2 | CCCCCCCCCCCC(=O)OCCCCC | -5% | 0% | 74.8% (active) | -1% | 1% | 87.3% (active) | -3% | 3% | 65.8% | -1% | -4% | -2.5% | -2% | -4% | 80.6% (active) | -8% | 0% | 87.7% (active)
3 | Cc1ccc(NCCN(C)C)c2c(=O)c3c(O)cccc3sc12 | 95% (active) | 99% (active) | 67.3% | 13% | 100% (active) | 54.3% | 30% | 98% (active) | 60.7% | 11% | 99% (active) | 58.7% | 9% | 99% (active) | 49.5% | 29% | 99% (active) | 55.8%
4 | O=C(c1ccc([N+](=O)[O-])cc1)C(Br)C(Br)c1ccnc2ccccc12 (stereo not given) | 25% | 80% (active) | 98.2% (active) | 23% | 63% | 99.1% (active) | 21% | 91% (active) | 98.9% (active) | -1% | 69% | 96.7% (active) | 3% | 86% (active) | 98.8% (active) | 18% | 95% (active) | 98.8% (active)
5 | CC(C(=O)N1C(=O)N(C(=O)C(C)C(O)c2ccccc2)C(c2ccccc2)C1c1ccccc1)C(O)c1ccccc1 (stereo not given) | 3% | 91% (active) | 89.2% (active) | -10% | 92% (active) | 91.5% (active) | -9% | 91% (active) | 91.9% (active) | 29% | 89% (active) | 90.1% (active) | -18% | 96% (active) | 88.2% (active) | 23% | 91% (active) | 91.3% (active)
6 | CC(=O)Oc1c(Br)cc(Br)cc1Br | 4% | -4% | 9.35% | -5% | -34% | 6.7% | 10% | 4% | 4.5% | 2% | -2% | 1.2% | 10% | 6% | 9.1% | 13% | 20% | 0.9%
7 | C=C1C(=O)[C@]23C[C@H]1CC[C@H]2[C@@]12CO[C@@H](O)[C@@H]1C(C)(C)[C@@H](O)C[C@@H]2OC3=O | 8% | 6% | 2.3% | -19% | 79% (active) | -5.25% | 9% | 27% | 25.4% | -7% | 95% (active) | 67.2% | -5% | 95% (active) | -0.9% | -1% | 11% | 24.4%
8 | CCC[CH2][Sn]([CH2]CCC)([O]C(=O)Cc1ccc(F)cc1)[O]C(=O)Cc1ccc(F)cc1 | 27% | 27% | 86.7% (active) | 30% | 30% | 81.5% (active) | 27% | 27% | 83.3% (active) | 16% | 16% | 78.1% (active) | 21% | 21% | 76% (active) | 14% | 14% | 76.2% (active)
9 | CCCNC(=O)c1cc2ccccc2cc1C(=O)OC | 59% | 90% (active) | 86% (active) | 48% | 90% (active) | 88.5% (active) | 51% | 95% (active) | 81.9% (active) | 49% | 74% (active) | 81.1% (active) | 68% | 94% (active) | 88.3% (active) | 65% | 94% (active) | 86.2% (active)
10 | CCOCCOC(=O)c1cc([N+](=O)[O-])cc([N+](=O)[O-])c1 | -4% | 94% (active) | 60.2% | -5% | 98% (active) | 66.3% | -3% | 93% (active) | 53.8% | -3% | 41% | -1.5% | -8% | 94% (active) | 91.7% (active) | 2% | 98% (active) | 95.9% (active)
